Results on 16 compounds are retold here after PubChem BioAssay.

Active and inactive are the calls of the source. How the calls were made is not given here.

In the test the target is Pantothenate synthetase (Mycobacterium tuberculosis (strain ATCC 25618 / H37Rv)) (UniProt P9WIL5). Description: Recombinant Mtb pantothenate synthetase (PanC) inhibitors, coupled enzyme, confirmatory (AID 375).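 Further: 0% = full reaction with vehicle and 100% = no enzyme background.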 The note with it: coupled enzyme assay; at 10 µM, stronger effect = higher value.
Chain of Pantothenate synthetase (Mycobacterium tuberculosis (strain ATCC 25618 / H37Rv)) (P9WIL5 whole entry, looked up): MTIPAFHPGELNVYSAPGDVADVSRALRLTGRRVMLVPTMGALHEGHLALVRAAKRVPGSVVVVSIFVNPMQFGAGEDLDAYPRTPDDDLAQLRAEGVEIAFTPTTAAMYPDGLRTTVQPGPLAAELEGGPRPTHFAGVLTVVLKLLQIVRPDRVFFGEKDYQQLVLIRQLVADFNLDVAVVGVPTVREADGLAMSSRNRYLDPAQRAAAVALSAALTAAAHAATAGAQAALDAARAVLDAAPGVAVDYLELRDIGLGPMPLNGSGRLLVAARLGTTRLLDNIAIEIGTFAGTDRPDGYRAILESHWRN
Broadly, the inhibition is the change of the read-out against control, counted positive when it falls. As for `Cc1nc2sccn2c(=O)c1CCN1CCC(=C(c2ccccc2)c2ccc(F)cc2)CC1`, the inhibition was 3% (inactive).

For the compound `CCOc1ccc2nc(SCC(=O)Nc3ncccn3)[nH]c2c1`, the inhibition was 0% (inactive). On to `COc1ccc(C(C)(C)C)cc1NC(=O)Nc1ccc2c(c1)OCO2`, for which the inhibition was 5% (inactive). Under `Cc1noc(C)c1S(=O)(=O)Nc1c(C)n(C)n(-c2ccccc2)c1=O` stands 5% (inactive); under `COc1cccc(CC(=O)Nn2c(C)nc3ccccc3c2=O)c1`, 2% (inactive). Regarding `COc1ccc(C(=O)Nn2c(SCC(=O)NCC3CCCO3)nc3ccccc3c2=O)cc1` (stereo unspecified), the inhibition is 2% (inactive). As for `Cc1cccc(NC(=O)CC2NC3CCCCC3NC2=O)c1` (stereo unspecified), the inhibition was 0% (inactive). Regarding `Cc1nn(C)c(C)c1CNC(=O)c1cc2n(n1)C(C(F)(F)F)CC(c1cccs1)N2` (stereo unspecified), the inhibition was 7% (inactive).

Take `COCCN(CC(=O)NC1CCCCC1)C(=O)CSc1nc2ccccc2o1`: the inhibition is 0% (inactive).

Take `O=S(=O)(Cc1ccc(Cl)cc1)Nc1ccc2c(c1)OCO2`: the inhibition was 7% (inactive). `CC12CN3CC(C)(CN(C1)C3c1ccc(Cl)cc1Cl)C2=O` (stereo unspecified): the inhibition is 0% (inactive). In the case of `CCc1[nH]nc2c1C1(CCN(C(=O)OCc3ccccc3)CC1)C(C#N)=C(N)O2`, the inhibition was 0% (inactive). With `CCn1c(=N)n(CC(O)COc2cccc(C)c2)c2ccccc21` (stereo unspecified), the inhibition was 4% (inactive).

`O=c1[nH]c2c(s1)C(c1ccco1)C1C3CCC(C3)C1S2` (stereo unspecified): the inhibition is 0% (inactive). With `CCCc1[nH]nc2c1C(c1cccc(OC(=O)c3ccco3)c1)C(C#N)=C(N)O2` (stereo unspecified), the inhibition was 1% (inactive). On to `CS(=O)(=O)N(CC(=O)NCc1ccccn1)c1ccc2c(c1)OCCO2`, for which the inhibition was 0% (inactive).
